Data reported in PubChem BioAssay (EPA / NIEHS).
Inconclusive results are not listed. Active and inactive are the calls of the source. How the source made its calls, unless noted: active means hit-call score of the fitted dose curve at least 0.9, where 1 is the maximum; inconclusive means response in the unintended direction; inactive means score below 0.9.

Key:
PGR (gene 5241) [1] = molecular target: PGR (gene 5241) (UniProt P06401); assay: TOX21_PR_BLA_Followup_Agonist_ratio: Tox21 HEK293 Progesterone Receptor (PR) Agonism Beta-lactamase Follow-Up Assay, Ratio (AID 2283933)
Method in brief: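 Agonist-mode follow-up in HEK293T cells carrying a UAS-driven beta-lactamase reporter, grown in 2% charcoal-stripped serum. Compounds act for 16 hr; activity is the ch2/ch1 cleavage ratio, with same-well CellTiter-Glo viability run in parallel.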

PGR (gene 5241) [2] = molecular target: PGR (gene 5241) (UniProt P06401); assay: TOX21_PR_BLA_Followup_Antagonist_ratio: Tox21 HEK293 Progesterone Receptor (PR) Antagonism Beta-lactamase Follow-Up Assay, Ratio (AID 2283934);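 further: PR-UAS-bla HEK293T cells stimulated with 1 nM R5020 agonist for 16 hr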
Method in brief: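 Antagonist mode used 1 nM R5020 (final) as agonist on a beta-lactamase reporter line in HEK293T cells. Activity was taken from the substrate cleavage ratio after 16 hr exposure.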

[3] = TOX21_PR_BLA_Followup_Agonist_viability: Viability Assessment in the Tox21 HEK293 Progesterone Receptor (PR) Agonism Beta-lactamase Follow-Up Assay (AID 2283935);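 further: signal loss means lower viability so actives are cytotoxic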
Method in brief: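 Multiplexed viability counter-screen: ATP-coupled luciferase signal measured after 30 min at room temperature, following 16 hr compound treatment of PR-UAS-bla HEK293T cells grown in charcoal-stripped serum.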

[4] = TOX21_PR_BLA_Followup_Antagonist_viability: Viability Assessment in the Tox21 HEK293 Progesterone Receptor (PR) Antagonism Beta-lactamase Follow-Up Assay (AID 2283936);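 further: hits lower the luminescence signal meaning cytotoxicity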
Method in brief: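 PR-UAS-bla HEK293T cells (3,000/well, 2% charcoal-stripped FBS) given compound plus R5020 agonist, 16 h at 37C. CellTiter-Glo added after bla read, 30 min at room temperature; luminescence loss indicates cytotoxicity.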

PGR (gene 5241) [5] = molecular target: PGR (gene 5241) (UniProt P06401); assay: TOX21_PR_LUC_Followup_Agonist: Tox21 HEK293 Progesterone Receptor (PR) Agonism Luciferase Follow-Up Assay (AID 2283937; active means hit-call score of the fitted dose curve at least 0.9, where 1 is the maximum; inactive means score below 0.9)
Method in brief: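 Agonist mode: reporter cells carrying PR-A and luciferase are treated 16 h with test compounds at 37C. Luciferase induction is measured by luminescence and fitted upward against DMSO.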

THRA (gene 7067) [6] = molecular target: THRA (gene 7067) (UniProt P10827); assay: TOX21_TRA_COA_Antagonist_Followup_ratio: Tox21 Thyroid Hormone Receptor alpha Antagonism through Coactivator Recruitment Follow-Up Assay, Ratio (AID 2283953)
Method in brief: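 This follow-up to the GH3 luciferase screen checks specificity in a cell-free format. It measures SRC-2 coactivator peptide binding to TRα LBD by TR-FRET and scores loss of ratio signal relative to DMSO.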

THRB (gene 7068) [7] = molecular target: THRB (gene 7068) (UniProt P10828); assay: TOX21_TRB_BLA_Antagonist_Followup_ratio: Tox21 Thyroid Hormone Receptor beta Antagonism Beta-lactamase (BLA) Follow-Up Assay, Ratio (AID 2283958)
Method in brief: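 In this antagonist-mode follow-up, a stably integrated GAL4-TRβ LBD fusion drives a UAS-beta-lactamase reporter in HEK293T cells. Loss of ratio signal relative to DMSO after 18 h treatment indicates activity; parallel CellTiter-Glo flags cytotoxicity.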

[8] = TOX21_TRB_BLA_Antagonist_Followup_viability: Viability Assessment in the Tox21 Thyroid Hormone Receptor beta Antagonism Beta-lactamase (BLA) Follow-Up Assay (AID 2283961)
Method in brief: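 HEK293T cells stably expressing GAL4-DBD/human TRβ-LBD with UAS-bla reporter, 3,000 cells/well in phenol red-free DMEM, 2% charcoal-stripped FBS. Compounds at 11 concentrations in triplicate, 18 h at 37C/5% CO2; viability by CellTiter-Glo luminescence after 30 min at room temperature.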

THRB (gene 7068) [9] = molecular target: THRB (gene 7068) (UniProt P10828); assay: TOX21_TRB_COA_Antagonist_Followup_ratio: Tox21 Thyroid Hormone Receptor beta Antagonism through Coactivator Recruitment Follow-Up Assay, Ratio (AID 2283967)
Method in brief: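 Cell-free TR-FRET coactivator recruitment with GST-tagged TRβ LBD (5.0 nM) and fluorescein-labeled SRC-2 peptide (200 nM) detected by terbium anti-GST antibody (2 nM). The 520:495 nm emission ratio was normalized to DMSO (0%) and T3 (100%).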

[10] = CEETOX_H295R_PROG_noMTC: CeeTox H295R High-throughput Steroidogenesis Assay for Progesterone (PROG), maximum tolerated concentration (MTC) filtered results only (AID 2283920; active means hit-call score of the fitted dose curve at least 0.9, where 1 is the maximum; inactive means score below 0.9); settings: actives raise or lower the signal
Method in brief: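 H295R human adrenal cells were prestimulated 48 h with 10 uM forskolin, then exposed 48 h to test chemical (0.1% DMSO final). Progesterone in medium was quantified by HPLC-MS/MS; bidirectional fitting versus DMSO, concentrations not MTC-filtered.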

[11] = CEETOX_H295R_ESTRONE_noMTC: CeeTox H295R High-throughput Steroidogenesis Assay for Estrone, maximum tolerated concentration (MTC) filtered results only (AID 2283921; active means hit-call score of the fitted dose curve at least 0.9, where 1 is the maximum; inactive means score below 0.9); settings: actives raise or lower the signal
Method in brief: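 H295R cells prestimulated 48 h with 10 uM forskolin, then exposed 48 h to chemical in 0.1% DMSO; medium estrone measured by HPLC-MS/MS after MTBE extraction and dansyl derivatization, fitted bidirectionally versus DMSO without MTT-based MTC filtering.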

[12] = molecular target: Thyroid hormone receptor alpha (Rattus norvegicus) + Thyroid hormone receptor beta (Rattus norvegicus) (UniProt P18113+P63059); assay: TOX21_TR_LUC_GH3_Agonist_Followup: Tox21 GH3 Thyroid Hormone Receptor Agonism Luciferase Follow-Up Assay (AID 2283939)
Method in brief: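 Rat GH3 cells (1,500/well) in serum-free assay medium, treated with 15-point series, 92 uM to 5 nM final, for 24 h at 37C. Luciferase via ONE-Glo luminescence; gain of signal fitted against DMSO, T3 positive control.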

THRA (gene 7067) [13] = molecular target: THRA (gene 7067) (UniProt P10827); assay: TOX21_TRA_COA_Agonist_Followup_ratio: Tox21 Thyroid Hormone Receptor alpha Agonism through Coactivator Recruitment Follow-Up Assay, Ratio (AID 2283948; active means hit-call score of the fitted dose curve at least 0.9, where 1 is the maximum; inactive means score below 0.9)
Method in brief: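 Read-out is the 520/495 nm emission ratio (ex 340 nm), scaled between DMSO-only wells as 0% and T3 wells as 100%. It reflects fluorescein-SRC-2 peptide recruitment to GST-TRα LBD detected via terbium anti-GST antibody.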

THRB (gene 7068) [14] = molecular target: THRB (gene 7068) (UniProt P10828); assay: TOX21_TRB_BLA_Agonist_Followup_ratio: Tox21 Thyroid Hormone Receptor beta Agonism Beta-lactamase (BLA) Follow-Up Assay, Ratio (AID 2283954)
Method in brief: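 Human TRβ LBD–GAL4 DBD fusion in GeneBLAzer UAS-bla HEK293T cells; 11 concentrations in triplicate, 18 h at 37°C/5% CO2, T3 as agonist control. CCF4-AM substrate 2 h at room temperature; 460:530 nm ratio fitted for gain of signal versus DMSO.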

THRB (gene 7068) [15] = molecular target: THRB (gene 7068) (UniProt P10828); assay: TOX21_TRB_COA_Agonist_Followup_ratio: Tox21 Thyroid Hormone Receptor beta Agonism through Coactivator Recruitment Follow-Up Assay, Ratio (AID 2283963; active means hit-call score of the fitted dose curve at least 0.9, where 1 is the maximum; inactive means score below 0.9)
Method in brief: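 Signal is the 520/495 nm emission ratio (excitation 340 nm), scaled between DMSO-only wells as 0% and T3 wells as 100%. It reflects fluorescein-labeled SRC-2 peptide recruitment to GST-TRβ ligand-binding domain detected via terbium anti-GST antibody.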

[16] = molecular target: Retinoic acid receptor RXR-alpha (Homo sapiens) (UniProt P19793); assay: TOX21_TR_RXR_BLA_Agonist_Followup_ratio: Tox21 Thyroid Hormone Receptor beta Retinoid X Receptor alpha (RXRa) Agonism Beta-lactamase (BLA) Follow-Up Assay, Ratio (AID 2283968)
Method in brief: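 This follow-up tests whether responses seen in the TR GH3 luciferase agonist screen are specific, using a GAL4-driven beta-lactamase reporter for RXRa in HEK293T cells. Compound exposure lasts 16 h; signal is the cleaved/uncleaved substrate ratio.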

[17] = TOX21_TR_RXR_BLA_Agonist_Followup_viability: Viability Assessment in the Tox21 Thyroid Hormone Receptor beta Retinoid X Receptor alpha (RXRa) Agonism Beta-lactamase (BLA) Follow-Up Assay (AID 2283970)
Method in brief: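 In qHTS format, RXRa-bla HEK293T cells (2,500/well) received compound for 16h. ATP content was then measured with CellTiter-Glo, and responses were fitted bidirectionally relative to DMSO controls.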

[18] = TOX21_PR_LUC_Followup_Antagonist_viability: Viability Assessment in the Tox21 HEK293 Progesterone Receptor (PR) Antagonism Luciferase Follow-Up Assay (AID 2283940)
Method in brief: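 Cellular ATP, measured with luciferase-coupled CellTiter-Glo, served as the viability endpoint after HEK293-PR-A-luc cells were exposed to test compounds for 16 h at 37C.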

PGR (gene 5241) [19] = molecular target: PGR (gene 5241) (UniProt P06401); assay: TOX21_PR_LUC_Followup_Antagonist: Tox21 HEK293 Progesterone Receptor (PR) Antagonism Luciferase Follow-Up Assay (AID 2283938);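 further: curve fitted upward as signal gain over DMSO baseline despite antagonist label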
Method in brief: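 HEK293-PR-A-luc cells were precultured 5 days in medium with 10% charcoal-stripped FBS, seeded 3,000/well, then exposed to compounds in DMSO for 16 h at 37C. Luciferase was read by ONE-Glo luminescence after 30 min at room temperature.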

[20] = CEETOX_H295R_TESTO_noMTC: CeeTox H295R High-throughput Steroidogenesis Assay for Testosterone (TESTO), maximum tolerated concentration (MTC) filtered results only (AID 2283924; active means hit-call score of the fitted dose curve at least 0.9, where 1 is the maximum; inactive means score below 0.9); settings: actives raise or lower the signal
Method in brief: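 H295R cells prestimulated 48 h with 10 uM forskolin, then exposed 48 h to chemicals in 0.1% DMSO final. Testosterone in medium quantified by MTBE extraction and HPLC-MS/MS; bidirectional fit versus DMSO, concentrations […] filtered by MTT-based maximum tolerated concentration.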

PGR (gene 5241), sequence (P06401 whole entry, looked up): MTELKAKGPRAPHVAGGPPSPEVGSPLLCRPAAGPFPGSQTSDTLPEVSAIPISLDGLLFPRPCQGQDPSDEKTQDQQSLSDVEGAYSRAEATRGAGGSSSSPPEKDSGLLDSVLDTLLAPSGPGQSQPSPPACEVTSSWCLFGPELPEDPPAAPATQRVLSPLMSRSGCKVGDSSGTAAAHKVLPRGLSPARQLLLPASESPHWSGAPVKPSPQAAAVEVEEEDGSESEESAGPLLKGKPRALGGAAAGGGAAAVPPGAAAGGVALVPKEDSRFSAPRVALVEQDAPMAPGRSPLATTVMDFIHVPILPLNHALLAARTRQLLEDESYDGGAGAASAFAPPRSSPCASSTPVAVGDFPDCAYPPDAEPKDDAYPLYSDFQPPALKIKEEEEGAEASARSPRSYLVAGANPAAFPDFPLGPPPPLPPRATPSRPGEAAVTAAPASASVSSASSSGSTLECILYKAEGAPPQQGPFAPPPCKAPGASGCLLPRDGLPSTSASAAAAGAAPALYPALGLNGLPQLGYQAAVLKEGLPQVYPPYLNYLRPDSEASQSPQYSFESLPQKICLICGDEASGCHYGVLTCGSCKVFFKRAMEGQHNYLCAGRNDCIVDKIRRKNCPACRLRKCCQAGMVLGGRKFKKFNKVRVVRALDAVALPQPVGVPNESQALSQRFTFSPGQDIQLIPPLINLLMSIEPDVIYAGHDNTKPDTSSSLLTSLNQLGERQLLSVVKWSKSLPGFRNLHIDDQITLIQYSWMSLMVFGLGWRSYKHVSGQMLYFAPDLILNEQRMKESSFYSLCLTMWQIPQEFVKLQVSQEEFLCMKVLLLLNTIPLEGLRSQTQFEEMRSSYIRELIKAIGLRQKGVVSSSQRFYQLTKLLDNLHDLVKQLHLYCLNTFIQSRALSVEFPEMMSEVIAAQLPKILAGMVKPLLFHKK
THRB (gene 7068), sequence (P10828 whole entry, looked up, the tested form may be a part): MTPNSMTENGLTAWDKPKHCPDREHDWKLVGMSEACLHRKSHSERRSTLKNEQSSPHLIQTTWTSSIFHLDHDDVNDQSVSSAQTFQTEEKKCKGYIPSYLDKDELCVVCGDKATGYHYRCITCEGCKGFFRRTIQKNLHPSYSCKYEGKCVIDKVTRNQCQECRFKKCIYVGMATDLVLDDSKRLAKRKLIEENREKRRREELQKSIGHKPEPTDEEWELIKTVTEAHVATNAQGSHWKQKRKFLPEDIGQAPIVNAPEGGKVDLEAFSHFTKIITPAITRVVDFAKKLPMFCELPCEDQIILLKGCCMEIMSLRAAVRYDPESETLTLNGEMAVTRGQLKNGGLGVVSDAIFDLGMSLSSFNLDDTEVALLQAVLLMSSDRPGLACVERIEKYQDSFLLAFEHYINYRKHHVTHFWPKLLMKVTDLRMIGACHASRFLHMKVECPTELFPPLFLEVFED
THRA (gene 7067), sequence (P10827 whole entry, looked up, the tested form may be a part): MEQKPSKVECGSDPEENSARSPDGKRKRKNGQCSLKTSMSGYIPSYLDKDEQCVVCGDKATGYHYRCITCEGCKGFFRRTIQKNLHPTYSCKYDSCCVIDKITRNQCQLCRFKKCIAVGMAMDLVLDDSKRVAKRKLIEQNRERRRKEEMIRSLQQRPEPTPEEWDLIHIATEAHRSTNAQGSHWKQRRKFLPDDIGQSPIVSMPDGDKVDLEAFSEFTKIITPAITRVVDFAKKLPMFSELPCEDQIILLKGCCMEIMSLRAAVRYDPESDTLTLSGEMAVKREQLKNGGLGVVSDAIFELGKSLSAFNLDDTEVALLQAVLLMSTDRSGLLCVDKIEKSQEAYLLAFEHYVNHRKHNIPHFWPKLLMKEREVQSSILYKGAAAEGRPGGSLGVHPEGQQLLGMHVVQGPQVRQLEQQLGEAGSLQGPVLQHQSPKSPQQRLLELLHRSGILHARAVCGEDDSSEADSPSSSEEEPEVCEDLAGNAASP
Thyroid hormone receptor alpha (Rattus norvegicus) + Thyroid hormone receptor beta (Rattus norvegicus), sequence (P63059 whole entry, looked up): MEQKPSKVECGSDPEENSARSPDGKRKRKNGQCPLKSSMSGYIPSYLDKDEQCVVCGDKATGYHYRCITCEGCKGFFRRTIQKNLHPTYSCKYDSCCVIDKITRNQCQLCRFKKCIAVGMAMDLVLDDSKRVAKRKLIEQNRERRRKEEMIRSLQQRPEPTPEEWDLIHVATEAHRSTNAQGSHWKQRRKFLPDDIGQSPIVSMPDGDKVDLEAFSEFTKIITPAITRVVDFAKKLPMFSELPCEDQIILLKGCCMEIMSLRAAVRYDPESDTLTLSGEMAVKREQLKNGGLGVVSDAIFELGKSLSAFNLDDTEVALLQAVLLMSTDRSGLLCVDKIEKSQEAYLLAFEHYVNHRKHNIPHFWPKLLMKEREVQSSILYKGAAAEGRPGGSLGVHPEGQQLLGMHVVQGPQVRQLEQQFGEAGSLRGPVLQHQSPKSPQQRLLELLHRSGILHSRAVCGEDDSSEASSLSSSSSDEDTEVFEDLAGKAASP
Thyroid hormone receptor alpha (Rattus norvegicus) + Thyroid hormone receptor beta (Rattus norvegicus), sequence (P18113 whole entry, looked up): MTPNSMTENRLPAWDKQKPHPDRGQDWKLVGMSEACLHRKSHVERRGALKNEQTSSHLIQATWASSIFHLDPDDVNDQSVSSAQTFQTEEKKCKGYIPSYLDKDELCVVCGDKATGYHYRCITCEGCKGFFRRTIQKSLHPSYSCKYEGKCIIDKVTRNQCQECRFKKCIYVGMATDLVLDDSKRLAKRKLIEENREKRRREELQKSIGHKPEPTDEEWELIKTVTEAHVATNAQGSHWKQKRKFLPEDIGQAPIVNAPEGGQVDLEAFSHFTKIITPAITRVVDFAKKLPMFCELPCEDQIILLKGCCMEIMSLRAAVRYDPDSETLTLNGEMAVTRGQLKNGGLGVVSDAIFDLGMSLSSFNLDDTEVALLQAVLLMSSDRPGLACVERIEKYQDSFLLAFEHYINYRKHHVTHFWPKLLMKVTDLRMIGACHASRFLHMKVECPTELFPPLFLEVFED
Retinoic acid receptor RXR-alpha (Homo sapiens), sequence (P19793 whole entry, looked up, the tested form may be a part): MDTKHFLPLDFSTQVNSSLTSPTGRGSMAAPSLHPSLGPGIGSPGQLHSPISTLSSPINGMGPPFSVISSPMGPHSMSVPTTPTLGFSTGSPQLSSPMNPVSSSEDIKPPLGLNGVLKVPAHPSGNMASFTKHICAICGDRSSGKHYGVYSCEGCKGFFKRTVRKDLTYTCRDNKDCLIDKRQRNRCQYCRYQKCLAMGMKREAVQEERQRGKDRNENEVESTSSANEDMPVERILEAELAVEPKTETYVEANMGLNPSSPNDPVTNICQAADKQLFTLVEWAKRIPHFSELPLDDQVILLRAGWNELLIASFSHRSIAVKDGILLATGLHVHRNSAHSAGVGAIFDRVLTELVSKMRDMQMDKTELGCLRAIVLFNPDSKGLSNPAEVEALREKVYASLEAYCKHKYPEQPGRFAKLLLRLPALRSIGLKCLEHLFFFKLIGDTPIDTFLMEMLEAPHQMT

c1ccc2cc3c(ccc4ccccc43)cc2c1
outcome (PGR (gene 5241) [1]): inactive
AC50 (PGR (gene 5241) [2]): 21.8 µM (active)
outcome [3]: inactive
outcome [4]: inactive
outcome (PGR (gene 5241) [5]): inactive

C#C[C@]1(O)CC[C@H]2[C@@H]3CCC4=CC(=O)CC[C@@H]4[C@H]3CC[C@@]21C
outcome (THRA (gene 7067) [6]): inactive
outcome (THRB (gene 7068) [7]): inactive
outcome [8]: inactive
outcome (THRB (gene 7068) [9]): inactive

c1ccc2c(c1)Cc1ccccc1-2
outcome [10]: inactive
outcome [11]: inactive

O=C(O)Cc1cc(I)c(Oc2cc(I)c(O)c(I)c2)c(I)c1
AC50 [12]: 0.00668 µM (active)
AC50 (THRA (gene 7067) [13]): 0.276 µM (active)
AC50 (THRB (gene 7068) [14]): 0.0242 µM (active)
AC50 (THRB (gene 7068) [15]): 0.246 µM (active)
AC50 [16]: 31.5 µM (active)
outcome [17]: inactive

C[C@@H]1C[C@H]2[C@@H]3CCC4=CC(=O)C=C[C@]4(C)[C@@]3(F)[C@@H](O)C[C@]2(C)[C@@]1(O)C(=O)COP(=O)(O)O
outcome (PGR (gene 5241) [2]): inactive
outcome [3]: inactive
outcome [4]: inactive
outcome [18]: inactive

CC[C@H](c1ccc(O)cc1)[C@@H](CC)c1ccc(O)cc1
outcome (PGR (gene 5241) [1]): inactive
AC50 (PGR (gene 5241) [2]): 9.17 µM (active)
outcome [3]: inactive
outcome [4]: inactive
outcome (PGR (gene 5241) [5]): inactive
AC50 (PGR (gene 5241) [19]): 16.2 µM (active)

CC(C)(C)c1cc(C(C)(C)C)c(O)c(C(C)(C)C)c1
outcome [12]: inactive
outcome (THRA (gene 7067) [13]): inactive
outcome (THRB (gene 7068) [14]): inactive
outcome (THRB (gene 7068) [15]): inactive
AC50 [16]: 59.6 µM (active)
outcome [17]: inactive

Cc1cc(CCN2CCN(c3nsc4ccccc34)CC2)cc2c1NC(=O)CC2(C)C
AC50 [10]: 0.584 µM (active)
AC50 [11]: 4.93 µM (active)
outcome [20]: inactive
